Compounds with a hit are over-represented: about 1.2% of the library has one in this group of screens.
RGS4-Gao reg – modulators of RGS4 binding to Galphao, primary screen, biochemical, multiplexed bead flow cytometry; AID 1415, 2008; Guanine nucleotide-binding protein G(o) subunit alpha (Homo sapiens), P09471; 220,000 compounds, 0.33% hits; binding response (% of control), % at 10 µM; actives lie on both sides; in the data active = binding response below about 49% or above about 150%; inactive = in between;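 also: fluorescent Galphao activated with aluminum fluoride binding bead-coupled RGS4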
Target sequence (P09471 whole entry, looked up): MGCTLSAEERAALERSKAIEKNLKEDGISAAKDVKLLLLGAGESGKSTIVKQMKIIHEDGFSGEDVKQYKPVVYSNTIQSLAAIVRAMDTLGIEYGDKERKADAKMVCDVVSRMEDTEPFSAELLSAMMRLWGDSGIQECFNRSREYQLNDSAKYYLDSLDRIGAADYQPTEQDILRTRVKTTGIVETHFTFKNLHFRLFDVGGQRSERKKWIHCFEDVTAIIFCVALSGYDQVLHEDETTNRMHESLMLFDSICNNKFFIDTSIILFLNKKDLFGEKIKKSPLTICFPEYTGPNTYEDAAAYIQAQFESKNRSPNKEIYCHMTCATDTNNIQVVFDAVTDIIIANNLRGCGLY
RGS16-Gao – modulators of RGS16 binding to Galphao, primary screen, biochemical, human proteins, multiplexed bead flow cytometry; Regulator of G-protein signaling 16 (Homo sapiens) + Guanine nucleotide-binding protein …; bead-based flow cytometry RGS16-Galphao binding, fluorescence; actives lie on both sides; binding response (% of control), % at 10 µM; 220,000 compounds, 0.38% hits; AID 1441, 2008; call rule not given here;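 also: Galphao activated by GDP with aluminum fluoride before binding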
Target sequence (O15492 whole entry, looked up): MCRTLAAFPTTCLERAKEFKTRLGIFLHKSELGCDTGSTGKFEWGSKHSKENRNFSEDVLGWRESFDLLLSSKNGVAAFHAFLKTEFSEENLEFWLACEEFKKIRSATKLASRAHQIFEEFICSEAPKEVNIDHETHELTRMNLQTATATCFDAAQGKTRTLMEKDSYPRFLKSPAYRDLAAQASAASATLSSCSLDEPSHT
Target sequence (P09471 whole entry, looked up): as the sequence (P09471 whole entry, looked up) above
RGS8-Gao – RGS8-Galphao binding modulators, primary screen, biochemical, multiplexed bead flow cytometry; Guanine nucleotide-binding protein G(o) subunit alpha (Homo sapiens), P09471; actives lie on both sides; response (percent of control binding), % at 10 µM; 220,000 compounds, 0.34% hits; in the data active = response below about 60% or above about 140%; inactive = in between;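 also: Galphao activated as the GDP aluminium fluoride complex binding bead-coupled RGS8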
GSH bead fluor – compound fluorescence on glutathione beads, profiling panel, artefact control, biophysical, 488/530 nm, flow cytometry | GSH beads flow cytometry, compound fluorescence 488/530 nm; hits give high values | fluorescence (KMESF) at 10 µM | 190,000 compounds, 0.25% hits | AID 1776, 2009; in the data active = fluorescence above about 89;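 also: glutathione beads carrying GST-tagged Bcl family fusion proteins plus one bare bead set; values are compound well signal with DMSO vehicle wells as background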
Avidin fluor – green autofluorescence of compounds with avidin beads – biophysical, 488/530 nm, flow cytometry, artefact control, profiling panel. compound fluorescence 488/530 nm; hits give high values. fluorescence (KMESF) at 10 µM. 220,000 compounds, 0.38% hits; in the data active = fluorescence above about 47
RGS7-Gao – RGS7-Galphao binding modulators, primary screen, biochemical, multiplexed bead flow cytometry | actives lie on both sides | binding response (% of control), % at 10 µM | 220,000 compounds, 0.35% hits | AID 1439, 2008; in the data active = binding response below about 49% or above about 150%; inconclusive = no clear call, values can overlap the other calls; inactive = in between;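 also: fluorescent Galphao held in activated GDP-AlF4 state binding bead-coupled RGS7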
Numbers without * were called inactive; ? = inconclusive; · = no result given; ! = not confirmed by another sample; [ ] = another dose, or the depositor's remark.

SMILES | RGS4-Gao reg | RGS16-Gao | RGS8-Gao | GSH bead fluor | Avidin fluor | RGS7-Gao
CCc1ccccc1NC(=O)Cn1cccc1C1=NC(c2ccccc2)CO1 (configuration not stated) | 106.0 | 110.2 | 101.8 | 21 | 51* | 127.3
Cc1onc(-c2ccccc2Cl)c1C(=O)N1CCCc2ccccc21 | 100.2 | 100.0 | 100.8 | 30 | 10 | 98.8
O=C(C1CCC(C(=O)N2CCCCC2)CC1)N1CCCCC1 (configuration not stated) | 99.4 | 102.9 | 102.4 | 32 | 16 | 100.5
CCOC(=O)CNC(=O)CSc1nnc(SCC(=O)NCC(=O)OCC)s1 | 102.9 | 123.3 | 99.4 | 10 | 15 | 114.6
CC(Oc1ccccc1)C(=O)NC1=NCCS1 (configuration not stated) | 90.6 | 92.4 | 96.2 | 10 | 10 | 94.7
N#Cc1nc(COc2ccc(-c3ccccc3)cc2)oc1NCCCN1CCOCC1 | 110.0 | 105.2 | 96.2 | 12 | 233* | 95.9
O=C(COC(=O)/C=C/c1cccs1)Nc1ccc2ccccc2c1 | 68.9 | 95.3 | 92.8 | 12 | 68* | 133.1
O=C(Cn1cnc2ccccc2c1=O)N1CCc2ccccc2C1 | 92.6 | 98.9 | 96.8 | 11 | 21 | 93.0
Nc1ccccc1N1CCOCC1 | 97.8 | 90.8 | 96.0 | 9 | 11 | 99.5
Cc1ccc(-c2cc(Cc3ccncc3)c(=O)[nH]n2)cc1 | 100.5 | 101.5 | 99.7 | · | 7 | ?
CC(C)(C)Nc1cccccc1=O | 105.0 | 102.8 | 100.6 | 38 | 66* | 121.6
CCOC(=O)c1[nH]c(C)c(C(=O)Nc2ccccc2F)c1C | 102.3 | 104.6 | 97.3 | 25 | 108* | 127.4
O=C(COC(=O)CCNS(=O)(=O)c1cccc(C(F)(F)F)c1)NC(=O)NC1CCCCC1 | 99.7 | 88.9 | 95.6 | 12 | 11 | 99.8
CC(=O)c1ccc(NS(=O)(=O)c2ccccc2)cc1 | 106.0 | 102.7 | 101.2 | 28 | 49* | 121.5
Cc1cc(C(=O)C(C)Sc2cccc[n+]2[O-])c(C)n1-c1ccc(Cl)cc1 (configuration not stated) | 100.1 | 103.6 | 99.3 | 15 | 9 | ?
Cc1cc(C(=O)OCC(=O)NC(C)C)c(C)o1 | 101.1 | 100.4 | 102.1 | 269* | 7 | 101.7
CCN1CCN(S(=O)(=O)c2cc(C(=O)O)ccc2Cl)CC1 | 123.6 | 100.9 | 97.9 | · | 58* | ?
Oc1cccc(Oc2ncc(C(F)(F)F)cc2Cl)c1 | 98.3 | 100.0 | 100.0 | 15 | 10 | 97.6
COc1ccc(C2=C(O)C(C)N(c3ccccc3)C2=N)cc1OC (configuration not stated) | 103.4 | 100.9 | 101.7 | 11 | 53* | 109.6
O=C(C1CCN(S(=O)(=O)N2CCC3(CC2)OCCO3)CC1)N1CCN(Cc2ccccc2)CC1 | 129.9 | 123.5 | 98.2 | 26 | 133* | 146.6
CCc1nnc(NC(=O)C2CCCN2C(=O)NC2CCCCC2)s1 (configuration not stated) | 101.7 | 99.8 | 100.3 | 262* | 8 | 102.3
O=C(COc1ccccc1[N+](=O)[O-])NNC(=O)Nc1cccc2ccccc12 | 101.4 | 104.4 | 99.8 | 7 | 8 | 101.9
CCOC(=O)c1c(C)[nH]c(C)c1C(=O)CSc1nc2ccccc2c(=O)n1-c1ccc(CC)cc1 | 99.5 | 108.3 | 102.6 | 9 | 4 | 99.2
O=C(NC1CCS(=O)(=O)C1)C1C2CC3CC(C2)CC1C3 (configuration not stated) | 102.3 | 100.9 | 101.0 | 59 | 55* | 119.1
Cc1ccc(Nc2nc(N)c([N+](=O)[O-])c(NCc3ccccc3)n2)cc1 | 104.5 | 104.3 | 102.8 | · | 8 | ?
SMILES | RGS4-Gao reg | RGS16-Gao | RGS8-Gao | GSH bead fluor | Avidin fluor | RGS7-Gao
CN1CC(=O)N(CCOc2ccccc2)C1=O | 101.6 | 107.3 | 100.5 | 263* | 8 | 99.0
CCCCSc1ncc(C(=O)OCC)c(N)n1 | 100.9 | 100.8 | 101.9 | 129* | 4 | 96.5
COCCn1c(SCc2cc(=O)n3cc(C)ccc3n2)nc2ccccc2c1=O | 102.4 | 103.2 | 101.7 | 14 | 9 | ?
Cc1cc(C)nc(NS(=O)(=O)c2ccc(NC(=S)NC(=O)CC(C)C)cc2)n1 | 207.7*[activator] | 270.0*[activator] | 107.6 | 20 | 118* | 193.9*[activator]
O=C(c1ccccc1Cl)N(Cc1ccc(Br)cc1)N1C(=O)CCC1=O | 101.5 | 80.1 | 96.7 | 23 | 6 | 95.6
O=S(=O)(Cc1ccccc1)Cc1cnc(Cl)s1 | 100.8 | 98.4 | 97.6 | 22 | 10 | ?
Cc1ccc(S(=O)(=O)C(C#N)=C2N(C)c3ccccc3N2C)cc1 | 100.0 | 101.2 | 101.3 | 9 | 4 | 99.4
Cc1ccc(OCCC(=O)OCC(=O)Nc2ccc(Cl)cn2)cc1 | 98.4 | 96.2 | 98.0 | 272* | 7 | 94.7
CC1Cc2ccccc2N1C(=O)CCS(=O)(=O)c1cccs1 (configuration not stated) | 222.1*[activator] | 634.1 | 147.7*[activator] | 150* | 125* | 322.5*[activator]
COc1ccc(C2CC(c3ccccc3)Nc3nc(N)nn32)cc1 (configuration not stated) | 100.1 | 103.7 | 100.3 | 17 | 50* | 112.3
Cc1noc(C)c1COC(=O)c1ccc(N(C)C)cc1 | 92.1 | 93.5 | 96.0 | 13 | 10 | 98.8
CCc1ccc[n+](-c2nc3ccccc3nc2C(=C=[N-])C#N)c1 | 94.3 | 88.1 | 95.8 | · | 7 | ?
O=C(Nc1ccc(Cl)c(C(F)(F)F)c1)C(=O)N1CCCCC1 | 97.0 | 45.7 | 84.8 | 10 | 5 | 94.7
O=C(CSc1nnc(-c2ccco2)o1)NC(=O)C1COc2ccccc2O1 (configuration not stated) | 70.1 | 6.4 | 71.0 | 245* | 3 | 77.0
COCCNC(=O)C(c1ccc(F)cc1)N(C(=O)CCC(=O)Nc1nccs1)c1cccc(C)c1 (configuration not stated) | 100.4 | 103.2 | 100.4 | 14 | 15 | 105.0
CCCc1cc(=O)[nH]c(SCC(=O)Nc2ccc3c(c2)CCC3)n1 | 102.7 | 112.7 | 101.7 | 13 | 11 | 99.6
C[C@H](NC(=O)c1nc[nH]c1C(=O)N[C@@H](CCCCNC(=O)OC(C)(C)C)C(=O)OC(C)(C)C)c1ccccc1 | 106.1 | 105.3 | 102.8 | · | 14 | ?
COc1ccc(CCN2C(=O)c3ccccc3C2(O)c2ncc[nH]2)cc1OC (configuration not stated) | 95.4 | 100.9 | 98.0 | 146* | 4 | 95.3
NC(=O)c1cc(NC(=O)c2ccc(NS(=O)(=O)c3cccs3)cc2)cc(C(N)=O)c1 | 101.4 | 98.5 | 99.7 | · | 8 | ?
COc1ccccc1NCCC(=O)OCC(=O)NCc1ccco1 | 96.2 | 107.2 | 102.6 | 9 | 5 | 90.0
CCOc1ccc(OCC)c(NC(=O)C2CCCN(c3ncccn3)C2)c1 (configuration not stated) | 104.0 | 104.7 | 102.8 | 264* | 7 | 103.4
O=C(c1cc2c(ccc3ccccc32)o1)N1CCN(c2ncc(C(F)(F)F)cc2Cl)CC1 | 101.9 | 103.7 | 100.4 | 277* | 8 | 99.7
